# The supplement of paper PMC9135407
# “And” between values parts separate entries of the source, which are not always exact repeats. Equal values may be shown once. Where a name gives a salt, the structure may show the parent alone. About 620 (11%) of roughly 5,800 compounds showed activity. This excerpt belongs to a sample that is enriched for actives. Unmarked numbers belong to inactive results.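 The calls were made as follows: active = score above a cut-off or among the top three wells of a plate; in these data no inactive exceeds 0.85.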
# System: primary human hepatic stellate cells (donor 1)
# Assay: scaled lipid accumulation score (0 = DMSO-like, 1 = nortriptyline-like); higher = stronger HSC inactivation (lipid re-accumulation), active = hit call of the paper
# Details: 48 h
# Procedure: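 Primary lipid accumulation screen in primary human hepatic stellate cell myofibroblasts (donor 1, passage 8) in 384-well plates. 100 nL of library compound was pin-transferred into 30 µL medium in duplicate, and cells were treated for 48 h. The 'Scaled' score combines distance from plate baseline, toxicity and reproducibility penalties, and is normalised to nortriptyline (positive) and DMSO (negative) controls on each plate. A hit is defined as scaled >0.85 or among the top 3 wells per plate.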
# [1] = library stock concentration: 1 mM
# [2] = library stock concentration: 10 mM
# [3] = library stock concentration: 3.33 mM
# [4] = library stock concentration: 80 uM
# [5] = library stock concentration: 400 uM
# [6] = library stock concentration: 2 mM
compound,measurement,setting,value
CCCCCC(=O)/C=C/[C@H]1[C@H](O)CC(=O)[C@@H]1CCCCCCC(=O)O [15-keto Prostaglandin E1],scaled lipid accumulation score,[1],≤ 0
O=C(Nc1ccc([N+](=O)[O-])cc1O)Nc1ccccc1Br,scaled lipid accumulation score,[1],≤ 0
same,scaled lipid accumulation score,[2],0.317
O[C@@H](COc1cccc2ncccc12)CN1CCN(C2c3ccccc3[C@@H]3[C@H](c4ccccc42)C3(F)F)CC1 (some centres not stated),scaled lipid accumulation score,[3],0.206
same,scaled lipid accumulation score,[2],0.837
CCC(C)N(C)C(=O)c1cc2ccccc2c(-c2ccccc2Cl)n1 (configuration not stated),scaled lipid accumulation score,[2],0.007 and ≤ 0
CC(C)(F)C[C@H](N[C@@H](c1ccc(-c2ccc(S(C)(=O)=O)cc2)cc1)C(F)(F)F)C(=O)NC1(C#N)CC1 [Odanacatib (MK-0822)],scaled lipid accumulation score,[3],≤ 0
same,scaled lipid accumulation score,[2],≤ 0
"CC(C)CCOc1ccc(N)cc1 [CP 24,879 (hydrochloride)]",scaled lipid accumulation score,[1],≤ 0
CN(C)CCOc1ccc(-c2nc(-c3ccncc3)c(-c3ccc4c(c3)CC/C4=N\O)[nH]2)cc1,scaled lipid accumulation score,[4],0.074
same,scaled lipid accumulation score,[5],0.325 and 0.619
same,scaled lipid accumulation score,[6],0.7 and 0.684
same,scaled lipid accumulation score,[2],0.476 and 0.423 and 0.307
CN(C)CCOc1ccc(-c2nc(-c3ccncc3)c(-c3ccc4c(c3)CCC4=NO)[nH]2)cc1,scaled lipid accumulation score,[3],1.06 (active)
OCCn1cc(-c2ccc3c(c2)CC/C3=N\O)c(-c2ccncc2)n1,scaled lipid accumulation score,[4],0.006
same,scaled lipid accumulation score,[5],0.086
same,scaled lipid accumulation score,[6],≤ -0.009
same,scaled lipid accumulation score,[3],0.041
same,scaled lipid accumulation score,[2],≤ 0 and ≤ -0.009
"CCCCCC(O)CCC1C(O)CC(=O)C1CCCCCCC(=O)O (configuration not stated) [13,14-dihydro Prostaglandin E1]",scaled lipid accumulation score,[1],≤ 0
"CCCCCC(O)CCC1C(O)CC(=O)C1CCCCCCC(=O)O [13,14-dihydro-15(R)-Prostaglandin E1]",scaled lipid accumulation score,[1],≤ 0
COc1ccc(-c2nc(-c3ccc(-c4cccc(Cl)c4)o3)[nH]c2-c2ccc(OC)cc2)cc1 [Neurodazine],scaled lipid accumulation score,[1],0.352
same,scaled lipid accumulation score,[2],0.113
CC(=O)OC1CC2CCC1(C)C2(C)C (configuration not stated),scaled lipid accumulation score,[2],≤ 0
Cc1cc(C=C2C(=O)C=CC2=O)cc(C)c1O [listing 1 of 2 here],scaled lipid accumulation score,[2],0.924 (active)
Cc1cc(C=C2C(=O)C=CC2=O)cc(C)c1O [listing 2 of 2 here],scaled lipid accumulation score,[4],≤ -0.001
same,scaled lipid accumulation score,[5],≤ -0.001
same,scaled lipid accumulation score,[6],0.593
same,scaled lipid accumulation score,[3],0.464
CCCCCCCCCCCCCCCCOCC(COP(=O)(O)OCC[N+](C)(C)C)OCC (configuration not stated) [2-O-ethyl PAF C-16],scaled lipid accumulation score,[1],≤ 0
CC(=O)NC(C(=O)O)c1ccccc1 (configuration not stated),scaled lipid accumulation score,[2],≤ 0
CC(C)C(=O)Nc1ncc(-c2cc(C(F)F)nn2-c2c(Cl)cccc2Cl)s1,scaled lipid accumulation score,[2],1.1 (active)
CC(=O)Nc1ccc([C@H](C)C(=O)Nc2ncc(C(C)C)s2)cc1,scaled lipid accumulation score,[5],≤ -0.005
same,scaled lipid accumulation score,[6],0.175
same,scaled lipid accumulation score,[2],0.348
CC(C)(C)c1cc(NC(=O)Nc2ccc(-c3cn4c(n3)sc3cc(OCCN5CCOCC5)ccc34)cc2)no1 [Quizartinib (AC220)] [listing 1 of 2 here],scaled lipid accumulation score,[3],0.288
CC(C)(C)c1cc(NC(=O)Nc2ccc(-c3cn4c(n3)sc3cc(OCCN5CCOCC5)ccc34)cc2)no1 [Quizartinib  (AC220) (10 mM)],scaled lipid accumulation score,[2],1.7 (active)
CC(C)(C)c1cc(NC(=O)Nc2ccc(-c3cn4c(n3)sc3cc(OCCN5CCOCC5)ccc34)cc2)no1,scaled lipid accumulation score,[4],≤ 0
same,scaled lipid accumulation score,[5],≤ 0
same,scaled lipid accumulation score,[6],0.142
same,scaled lipid accumulation score,[2],0.292
Cc1ccc(-n2nc(C(C)(C)C)cc2NC(=O)Nc2ccc(OCCN3CCOCC3)c3ccccc23)cc1,scaled lipid accumulation score,[4],≤ -0.009
same,scaled lipid accumulation score,[5],≤ -0.009
same,scaled lipid accumulation score,[6],0.044
same,scaled lipid accumulation score,[2],≤ -0.009
CC(C)(C)c1cc(NC(=O)Nc2ccc(-c3cn4c(n3)sc3cc(OCCN5CCOCC5)ccc34)cc2)no1 [Quizartinib (AC220)] [listing 2 of 2 here],scaled lipid accumulation score,[2],1.15 (active)
Cc1ccc(-n2nc(C(C)(C)C)cc2NC(=O)Nc2ccc(OCCN3CCOCC3)c3ccccc23)cc1 [BIRB 796 (Doramapimod)],scaled lipid accumulation score,[3],0.017
same,scaled lipid accumulation score,[2],≤ 0
CC(C)(C)c1cc(NC(=O)Nc2ccc(-c3cn4c(n3)sc3cc(OCCN5CCOCC5)ccc34)cc2)no1 [Quizartinib  (AC220) (2 mM)],scaled lipid accumulation score,[6],1.02 (active)
O=C(Cc1ccc(-c2ccc(OCCN3CCOCC3)cc2)cn1)NCc1ccccc1,scaled lipid accumulation score,[4],0.076
same,scaled lipid accumulation score,[5],0.268
same,scaled lipid accumulation score,[6],0.077
same,scaled lipid accumulation score,[3],0.093
same,scaled lipid accumulation score,[2],0.076 and 0.499
CC(C)(C)c1cc(NC(=O)Nc2ccc(-c3cn4c(n3)sc3cc(OCCN5CCOCC5)ccc34)cc2)no1 [Quizartinib  (AC220) (0.4 mM)],scaled lipid accumulation score,[5],≤ -0.005
"C=C1CCC(O)C/C1=C\C=C1\CCCC2(C)C1CCC2C(C)CCC(O)C(C)(C)O (configuration not stated) [24,25-Dihydroxyvitamin D3]",scaled lipid accumulation score,[1],0.016
O=C(O)CCC/C=C\C[C@H]1C(=O)C[C@@H](O)[C@@H]1/C=C/[C@@H](O)COc1ccccc1 [16-phenoxy tetranor Prostaglandin E2],scaled lipid accumulation score,[1],≤ 0
CCCCCCCCCCCCCCCCCCCCCCCC(=O)NCCS(=O)(=O)O [N-Lignoceroyl Taurine],scaled lipid accumulation score,[1],0.009
CCCCCC(O)C=CC1C(O)CC(O)C1CC=CCCCC(=O)O (stereo not drawn) [8-epi-Prostaglandin F2a],scaled lipid accumulation score,[1],≤ -0.021
O=C(Cc1ccccc1)Nc1nc2ccc(Cl)cc2c2nc(-c3ccco3)nn12,scaled lipid accumulation score,[2],0.596
CC(C)NC[C@@H](C(=O)N1CCN(c2ncnc3c2[C@H](C)C[C@H]3O)CC1)c1ccc(Cl)cc1 [listing 1 of 2 here],scaled lipid accumulation score,[2],0.881 (active)
CC(C)NC[C@@H](C(=O)N1CCN(c2ncnc3c2[C@H](C)C[C@H]3O)CC1)c1ccc(Cl)cc1 [listing 2 of 2 here],scaled lipid accumulation score,[4],≤ -0.016
same,scaled lipid accumulation score,[5],≤ -0.016
same,scaled lipid accumulation score,[6],0.083
same,scaled lipid accumulation score,[3],0.174
same,scaled lipid accumulation score,[2],0.257
"CCCCCCCC/C=C\CCCCCCCC(=O)OCC(CO)OC(=O)CCCCCCC/C=C\CCCCCCCC (configuration not stated) [1,2-Dioleoyl-glycerol (18:1)]",scaled lipid accumulation score,[1],0.004
